Assay outcomes as filed in PubChem BioAssay.
An excerpt weighted towards active compounds, which were near 15% of everything screened.
Sm TGR inh: qHTS Assay for the Inhibitors of Schistosoma Mansoni Peroxiredoxins. Schistosoma mansoni thioredoxin glutathione reductase (TGR), Q962Y6. purified TGR, DTNB reduction, TNB absorbance 405 nm. Potency, µM (titrated, usually from 114 µM), inactives show at the top dose activity change, negative = inhibition, actives largely listed as inhibitors. actives 3% (n = 360,000). AID 485364, 2010; note: potency is the fitted concentration of half-maximal effect; % is set by controls: 0 for no effect and ±100 for the full control effect; nearly all actives have a fitted effect of over 60% in size
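First, TGR (20 nM dispensed) and NADPH were mixed with compound. Second, a 15 min room-temperature incubation followed. Third, further NADPH and then DTNB were added to start the reaction. Finally, TNB absorbance was monitored kinetically.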
HCV inh: qHTS Assay for Inhibitors of Hepatitis C Virus (HCV); Huh7.5.1 HCVcc-Cre infection, luciferase reporter, 44 h; Potency, µM (titrated, usually from 41.8 µM), for inactives: top-dose activity change, negative = inhibition, actives largely listed as inhibitors; actives 3.4% (n = 340,000); note: potency is the fitted concentration of half-maximal effect; % is set by controls: 0 for no effect and ±100 for the full control effect
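Compounds are dispensed onto cells plated 4 h earlier at 1,000 per well, with HCVcc-Cre virus (about 0.5 moi) added next. Following 44 h of culture, luminescent signal is measured for 15 sec after 15 min with substrate at room temperature.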
SARS PLpro yeast: qHTS of Yeast-based Assay for SARS-CoV PLP | S. cerevisiae expressing SARS-CoV PLpro, growth rescue | Potency, µM (doses to about 32.9 µM), without a hit: at the highest dose activity, positive = growth rescue, most hits filed as activators | actives 0.19% (n = 330,000); calls by dose curve; note: potency is the fitted concentration of half-maximal effect; 0% is about no effect; nearly all actives have a fitted effect of over 55% in size
Pf growth 48h: Primary qHTS for delayed death inhibitors of the malarial parasite plastid, 48 hour incubation; actives 5.9% (n = 310,000); Potency, µM (top dose mostly 28.7 µM), inactives show top-dose activity change, negative = inhibition, usual class: inhibitors; P. falciparum luciferase growth in erythrocytes, 48 h; AID 504832, 2011; note: potency is the fitted concentration of half-maximal effect; % is set by controls: 0 for no effect and ±100 for the full control effect
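Read-out is firefly luciferase luminescence from an integrated reporter in P. falciparum, so falling signal marks reduced parasite growth. Infected erythrocytes were at 2% hematocrit and 0.1% parasitemia (final) in Albumax-supplemented RPMI 1640.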
Pf growth 96h: Primary qHTS for delayed death inhibitors of the malarial parasite plastid, 96 hour incubation; P. falciparum luciferase reporter growth, 96 h; Potency, µM (series often up to 28.7 µM), for inactives: top-dose activity change, negative = inhibition, actives largely listed as inhibitors; actives 6.9% (n = 320,000); AID 504834, 2011; note: potency is the fitted concentration of half-maximal effect; % is set by controls: 0 for no effect and ±100 for the full control effect
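Compounds incubated with erythrocytes infected by luciferase-expressing P. falciparum (2% hematocrit, 0.05% parasitemia final) for 96 hours, 37 C in 5% CO2. Growth inhibition scored as decreased luciferase luminescence.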
HCMV antiviral: qHTS Assay for inhibitors of the human cytomegalovirus (HCMV). HFF cells, HCMV-luciferase reporter, 72 h; stronger effect = lower value. actives 4.5% (n = 410,000). activity change, negative = inhibition, % at 57.5 µM; in the data active = activity change below about -60%; inconclusive = no clear call, values can overlap the other calls; inactive = above about -39%; note: % is set by controls: 0 for no effect and ±100 for the full control effect
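Luciferase read-out from HCMV-luciferase-infected HFFs (MOI 1 PFU/cell) 72 h post infection at 37C; compounds added after 16 h cell attachment; activity normalized between buffer-only basal and Salinomycin (10uM) inhibitor controls.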
* = called active by the depositor; ? = inconclusive; . = no result given; [ ] = remark or other dose. Unless noted, calls come from the whole dose curve; as a rule, active = well fitted curve in the direction sought with a large enough effect; inconclusive = small, poorly fitted or top-dose-only effect, or another doubt; inactive = no such curve, though single readings can be large; an effect the other way counts as inactive or inconclusive.

SMILES	Sm TGR inh	HCV inh	SARS PLpro yeast	Pf growth 48h	Pf growth 96h	HCMV antiviral
CCOC(=O)c1c(/N=C/C2=C(O)CCCC2=O)sc(C)c1C	-23%	3%	5%	16%	8%	-26
COc1ccc(-c2csc(NC(=S)NC(=O)/C=C/c3ccco3)n2)cc1OC	-6%	-14%	-8%	4%	32%	-8
CN(Cc1cn(Cc2ccc(F)cc2)nn1)C1CN(Cc2cn(Cc3ccc(F)cc3)nn2)S(=O)(=O)C1 (centres undefined)	.	.	.	.	.	-23
COc1ccccc1NS(=O)(=O)c1cccc(NC(=O)c2cncc(Br)c2)c1	.	13µM*	2%	.	.	?
CCc1cccc(-n2nnc(-c3nsc(NC(=O)c4cccc(OC)c4)n3)c2C)c1	-30%	.	.	.	.	?
COc1ccc(OC)c(S(=O)(=O)NC(C)c2cnn(-c3ccccn3)c2C)c1 (centres undefined)	-1%	42%	6%	7%	15µM*	8
Oc1ccc(Br)cc1CNc1nccs1	0%	-11%	-4%	?	?	-5
CCOc1ccc(S(=O)(=O)N2CCN(C(=O)CCOc3ccccc3C)CC2)cc1	-14%	?	3%	10µM*	?	?
C=CCNC(=O)CN1C(=O)C2C3c4ccccc4C(c4ccccc43)C2C1=O (centres undefined)	-8%	10%	0%	7%	0%	-2
COc1ccc(CCNC(=O)C2CCCN(c3nc(C)cc(C)n3)C2)cc1 (centres undefined)	-1%	-12%	-3%	19%	?	-21
Cn1nc(-c2ccccc2)c2ncc(C(F)(F)F)cc21	6%	?	2%	23%	4%	.
Cc1nn(C(=O)c2ccc(Br)cc2)c(C)c1S(=O)(=O)N1CCOCC1	?	.	.	.	.	18
Cc1cc2[nH]c3ccccc3c2c(C)n1	-2%	?	2%	6.6µM*	2.1µM*	-98*
Cc1ccc(S(=O)(=O)NC(=O)C2(C)CCN2C(=O)CCc2ccc(Cl)cc2Cl)nc1 (centres undefined)	.	.	.	.	.	-10
S=C(Nc1ccc(Cl)cc1Cl)Nc1ccccc1Oc1ccccc1	1%	?	-1%	?	?	.
Cc1ccc(/C=C/C(=O)N2CCN(S(=O)(=O)c3ccc(C)c(C)c3)CC2)o1	13µM*	-11%	-33%	?	5.9µM*	-18
O=[N+]([O-])c1cccc(-c2ccc(CN3CCCCC3)o2)c1	-6%	-6%	1%	6%	5%	53
Cc1ccc(S(=O)(=O)N2CCC(=O)N([C@H](COC(=O)Nc3ccccc3)Cc3ccccc3)CC2)cc1	.	.	.	.	.	2
COC(=O)/C=C/C(=O)Nc1ccc(O)c(Cl)c1	45µM*	7%	-9%	-25%	?	61
Cc1ccc(O)c(CNc2nc3ccccc3n2C(C)C)c1	-22%	?	8%	8.3µM*	15%	-17
Cc1cc(C)c(NS(=O)(=O)c2ccc3c(c2)NC(=O)CCS3)c(C)c1	1%	10%	0%	12µM*	8.3µM*	7
O=C(N/N=C/c1cc([N+](=O)[O-])ccc1O)Nc1ccccc1	8%[57.1 µM]	-2%	-2%	?	-14%	6
CC(C)CCc1noc(CN2CCC(CCN3CCCC3=O)CC2)n1	-2%	?	0%	18%	13µM*	-27
CCCNC(=O)c1ccc(N2CCC3(CC2)CC(c2ccccc2)=NO3)c(NC(=O)c2ccc(Br)cc2)c1	5%	?	0%	?	1.9µM*	17
O=C1Cc2cc([N+](=O)[O-])ccc2N1c1c(Cl)cccc1Cl	-3%	-1%	-3%	4.7µM*	16%	-23
